# Data as given in ChEMBL document CHEMBL3988442, “University of Dundee, Small-Polar-MMV Screening Library” (2021).
# For part of these data: Potency and affinity values are given separately.
# Experiments:
# [1] = target: T1, Methionyl-tRNA synthetase, putative (Leishmania donovani (strain BPK282A1)) (UniProt E9BF75); assay: Leishmania donovani Methionine tRNA synthetase (LdMetRS):v7. Dose response assay; type: functional; parameters: conc 80 nM, time 150 minutes
# T1 sequence (whole entry): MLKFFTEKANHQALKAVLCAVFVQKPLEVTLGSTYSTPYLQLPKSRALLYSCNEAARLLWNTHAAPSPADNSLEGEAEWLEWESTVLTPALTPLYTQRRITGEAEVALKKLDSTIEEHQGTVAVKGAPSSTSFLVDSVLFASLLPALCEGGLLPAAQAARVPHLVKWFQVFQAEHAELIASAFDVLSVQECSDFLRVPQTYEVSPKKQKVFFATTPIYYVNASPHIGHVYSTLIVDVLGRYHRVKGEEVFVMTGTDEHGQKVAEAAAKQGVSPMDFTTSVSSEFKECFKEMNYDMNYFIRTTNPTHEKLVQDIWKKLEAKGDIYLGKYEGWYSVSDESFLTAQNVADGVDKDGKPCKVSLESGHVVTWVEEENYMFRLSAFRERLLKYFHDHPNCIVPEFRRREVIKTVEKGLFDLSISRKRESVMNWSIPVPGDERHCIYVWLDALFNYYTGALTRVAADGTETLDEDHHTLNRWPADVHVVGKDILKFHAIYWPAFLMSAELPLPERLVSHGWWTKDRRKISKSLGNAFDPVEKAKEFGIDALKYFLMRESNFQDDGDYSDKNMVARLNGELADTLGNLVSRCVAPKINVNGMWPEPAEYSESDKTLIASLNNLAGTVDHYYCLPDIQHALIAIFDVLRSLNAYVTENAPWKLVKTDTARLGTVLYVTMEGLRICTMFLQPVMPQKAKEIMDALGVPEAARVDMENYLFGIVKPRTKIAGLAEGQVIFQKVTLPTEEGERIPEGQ
# [2] = target: Protein translocase subunit SecA (Escherichia coli (strain K12)) (UniProt P10408); assay: Assay to Identify E. coli SecA ATPase Inhibitors; type: functional; parameters: scale not given: direction of the effect not stated beside the values; settings: 30 µM
# Sequence of Protein translocase subunit SecA (Escherichia coli (strain K12)) (P10408 whole entry): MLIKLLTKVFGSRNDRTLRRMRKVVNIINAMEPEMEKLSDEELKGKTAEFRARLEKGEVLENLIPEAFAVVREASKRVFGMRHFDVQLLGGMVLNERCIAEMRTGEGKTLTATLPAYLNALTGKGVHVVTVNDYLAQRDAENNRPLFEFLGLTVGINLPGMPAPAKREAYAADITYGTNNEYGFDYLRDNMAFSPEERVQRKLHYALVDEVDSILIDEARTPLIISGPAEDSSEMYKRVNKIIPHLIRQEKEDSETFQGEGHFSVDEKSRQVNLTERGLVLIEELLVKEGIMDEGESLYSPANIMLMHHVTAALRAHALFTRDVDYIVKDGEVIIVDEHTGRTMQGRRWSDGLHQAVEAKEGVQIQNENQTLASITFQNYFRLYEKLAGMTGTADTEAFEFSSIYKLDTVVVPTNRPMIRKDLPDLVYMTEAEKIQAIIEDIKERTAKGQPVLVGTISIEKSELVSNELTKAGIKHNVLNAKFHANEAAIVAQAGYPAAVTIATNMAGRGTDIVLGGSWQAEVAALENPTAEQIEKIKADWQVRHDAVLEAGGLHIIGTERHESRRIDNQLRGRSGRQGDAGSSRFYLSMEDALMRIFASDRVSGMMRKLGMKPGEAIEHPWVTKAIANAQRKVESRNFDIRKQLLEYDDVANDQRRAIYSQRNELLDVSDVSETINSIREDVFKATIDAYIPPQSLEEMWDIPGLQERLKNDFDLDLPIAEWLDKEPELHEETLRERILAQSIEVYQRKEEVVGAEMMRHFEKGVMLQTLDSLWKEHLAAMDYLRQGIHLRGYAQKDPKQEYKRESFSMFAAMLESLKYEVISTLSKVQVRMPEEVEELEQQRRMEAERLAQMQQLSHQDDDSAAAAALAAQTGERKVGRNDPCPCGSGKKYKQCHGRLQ
# [3] = target: T2, Ubiquitin-activating enzyme e1, putative (Leishmania donovani (strain BPK282A1)) (UniProt E9BSI1); assay: Leishmania donovani Ubiquitin Activating Enzyme (LdE1); type: functional; parameters: scale not given: direction of the effect not stated beside the values; settings: 30 µM
# T2 sequence (whole entry): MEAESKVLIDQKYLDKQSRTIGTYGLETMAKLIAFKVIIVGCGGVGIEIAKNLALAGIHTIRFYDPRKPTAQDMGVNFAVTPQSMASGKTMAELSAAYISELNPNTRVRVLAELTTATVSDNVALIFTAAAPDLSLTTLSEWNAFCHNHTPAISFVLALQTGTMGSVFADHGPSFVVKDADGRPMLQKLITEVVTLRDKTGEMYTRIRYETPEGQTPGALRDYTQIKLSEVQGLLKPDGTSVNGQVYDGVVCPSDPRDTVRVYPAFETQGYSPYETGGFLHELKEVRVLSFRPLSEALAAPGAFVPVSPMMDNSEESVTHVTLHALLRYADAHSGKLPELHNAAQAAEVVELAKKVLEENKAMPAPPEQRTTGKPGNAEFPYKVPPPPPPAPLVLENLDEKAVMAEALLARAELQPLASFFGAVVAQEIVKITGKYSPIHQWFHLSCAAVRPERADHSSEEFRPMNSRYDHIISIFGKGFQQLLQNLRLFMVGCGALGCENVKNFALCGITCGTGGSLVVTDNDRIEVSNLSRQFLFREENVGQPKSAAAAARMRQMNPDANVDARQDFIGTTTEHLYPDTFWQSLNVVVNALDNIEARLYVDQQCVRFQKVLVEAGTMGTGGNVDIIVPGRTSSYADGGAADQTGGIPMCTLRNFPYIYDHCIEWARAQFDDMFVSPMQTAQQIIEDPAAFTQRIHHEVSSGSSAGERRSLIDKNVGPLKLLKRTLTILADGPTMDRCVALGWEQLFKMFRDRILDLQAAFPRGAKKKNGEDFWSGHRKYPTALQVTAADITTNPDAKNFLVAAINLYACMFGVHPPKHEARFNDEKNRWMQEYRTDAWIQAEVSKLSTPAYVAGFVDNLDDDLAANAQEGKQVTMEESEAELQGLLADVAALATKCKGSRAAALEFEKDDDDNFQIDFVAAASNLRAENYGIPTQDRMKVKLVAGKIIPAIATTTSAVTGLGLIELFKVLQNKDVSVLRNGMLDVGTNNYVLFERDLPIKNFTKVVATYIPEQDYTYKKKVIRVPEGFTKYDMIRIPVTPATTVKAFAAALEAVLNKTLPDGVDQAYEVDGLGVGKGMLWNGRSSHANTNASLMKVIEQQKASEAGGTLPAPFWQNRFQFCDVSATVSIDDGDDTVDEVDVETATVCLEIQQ
# [4] = target: AMP-activated protein kinase, AMPK (Homo sapiens) (UniProt P54646+O43741+P54619+Q9UGJ0+Q9Y478+Q13131+Q9UGI9); assay: AMP-dependent Kinase enzyme assay. An in vitro enzyme assay that detects ADP turnover that is directly proportional to AMPK activity. This uses naive AMPK that is activated during the assay with MK-8722; type: functional; parameters: scale not given: direction of the effect not stated beside the values; settings: 30 µM
# [5] = target: Sialic acid-binding Ig-like lectin 9 (Homo sapiens) (UniProt Q9Y336); assay: Hs-Siglec9 ALPHAscreen SOP 20170721; parameters: scale not given: direction of the effect not stated beside the values; settings: 10 µM
# Sequence of Sialic acid-binding Ig-like lectin 9 (Homo sapiens) (Q9Y336 whole entry): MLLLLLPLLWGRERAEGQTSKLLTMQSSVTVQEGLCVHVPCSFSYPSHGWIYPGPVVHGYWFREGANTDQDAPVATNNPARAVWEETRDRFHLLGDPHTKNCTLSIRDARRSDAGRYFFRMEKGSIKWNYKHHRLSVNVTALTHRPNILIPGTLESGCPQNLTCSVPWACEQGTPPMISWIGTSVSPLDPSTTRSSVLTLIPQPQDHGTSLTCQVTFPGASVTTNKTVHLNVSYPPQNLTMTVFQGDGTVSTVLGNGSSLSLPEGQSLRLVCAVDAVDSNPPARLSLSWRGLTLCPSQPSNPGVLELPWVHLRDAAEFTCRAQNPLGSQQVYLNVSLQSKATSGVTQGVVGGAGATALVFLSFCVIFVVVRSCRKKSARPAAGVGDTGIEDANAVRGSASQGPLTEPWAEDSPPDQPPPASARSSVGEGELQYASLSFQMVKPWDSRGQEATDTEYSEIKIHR
# Trypanosoma cruzi = assay: Trypanosoma cruzi phosphomannomutase and mannose-1-phosphate guanylyltransferase assay; type: functional; parameters: scale not given: direction of the effect not stated beside the values; settings: 10 µM
# [6] = target: T3, Arginase-2, mitochondrial (Homo sapiens) (UniProt P78540); assay: in vitro enzyme assay to detect the production of urea directly proportional to the activity of Arginase II; type: functional; parameters: scale not given: in the data most compounds retested in dose-response had high values; settings: 33.3 µM
# T3 sequence (whole entry): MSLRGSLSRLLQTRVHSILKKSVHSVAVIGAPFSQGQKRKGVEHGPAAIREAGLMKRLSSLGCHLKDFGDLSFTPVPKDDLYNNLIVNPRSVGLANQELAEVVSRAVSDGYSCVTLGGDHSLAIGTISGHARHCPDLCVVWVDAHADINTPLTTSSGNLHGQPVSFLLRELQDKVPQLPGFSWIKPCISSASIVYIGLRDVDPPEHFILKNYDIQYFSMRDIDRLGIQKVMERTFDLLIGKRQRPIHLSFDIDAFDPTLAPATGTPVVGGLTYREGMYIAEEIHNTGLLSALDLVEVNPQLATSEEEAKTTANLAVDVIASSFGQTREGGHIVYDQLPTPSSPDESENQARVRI
# [7] = target: T4, Proteasome subunit beta (Trypanosoma cruzi) (UniProt O96673); assay: Trypanosoma cruzi proteasome chymotrypsin-like activity (TcProtChymo) assay.; type: functional; parameters: scale not given: in the data most compounds retested in dose-response had high values; settings: 9.37 µM
# T4 sequence (whole entry): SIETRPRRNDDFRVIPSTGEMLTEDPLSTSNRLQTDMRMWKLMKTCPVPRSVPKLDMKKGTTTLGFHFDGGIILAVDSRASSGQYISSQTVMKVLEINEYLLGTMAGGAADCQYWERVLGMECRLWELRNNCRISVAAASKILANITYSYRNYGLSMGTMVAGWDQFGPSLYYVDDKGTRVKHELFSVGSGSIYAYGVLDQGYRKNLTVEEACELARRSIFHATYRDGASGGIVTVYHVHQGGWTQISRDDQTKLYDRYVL
# Homo sapiens = organism: Homo sapiens; assay: To identify inhibition of the IFN signalling (Jak-Stat) pathway via expression of an eGFP reporter gene under the control of an IFN-stimulated response element (ISRE) containing MxA promoter.; type: functional; parameters: scale not given: direction of the effect not stated beside the values; settings: 30 µM
# [8] = target: T5, Tyrosyl-tRNA synthetase, putative (Trypanosoma cruzi (strain CL Brener)) (UniProt Q4DSP6); assay: Trypanosoma cruzi tyrosyl tRNA synthetase (TcYRS) _High Tyrosine SOP; type: functional; parameters: scale not given: in the data most compounds retested in dose-response had high values; settings: 30 µM
# T5 sequence (whole entry): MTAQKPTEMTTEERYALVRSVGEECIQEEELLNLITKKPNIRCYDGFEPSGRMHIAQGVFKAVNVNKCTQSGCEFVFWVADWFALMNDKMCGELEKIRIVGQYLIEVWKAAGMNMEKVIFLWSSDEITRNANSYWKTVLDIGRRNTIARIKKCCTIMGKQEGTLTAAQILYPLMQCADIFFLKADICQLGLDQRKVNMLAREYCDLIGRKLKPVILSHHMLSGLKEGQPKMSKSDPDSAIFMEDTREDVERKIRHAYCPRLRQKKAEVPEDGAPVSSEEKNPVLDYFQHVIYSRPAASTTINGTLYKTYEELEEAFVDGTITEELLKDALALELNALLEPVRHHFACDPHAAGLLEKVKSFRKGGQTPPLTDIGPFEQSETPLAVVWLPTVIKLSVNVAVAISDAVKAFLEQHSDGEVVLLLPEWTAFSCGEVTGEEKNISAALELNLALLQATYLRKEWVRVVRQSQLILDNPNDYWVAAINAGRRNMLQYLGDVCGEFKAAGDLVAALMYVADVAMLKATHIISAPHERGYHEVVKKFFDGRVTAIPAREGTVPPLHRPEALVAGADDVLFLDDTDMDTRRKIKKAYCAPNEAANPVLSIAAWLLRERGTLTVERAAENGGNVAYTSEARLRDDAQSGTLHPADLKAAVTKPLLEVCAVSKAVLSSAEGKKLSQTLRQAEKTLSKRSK
# [9] = target: T5, Tyrosyl-tRNA synthetase, putative (Trypanosoma cruzi (strain CL Brener)); assay: Trypanosoma cruzi tyrosyl tRNA synthetase (TcYRS) SOP; type: functional; parameters: scale not given: direction of the effect not stated beside the values; settings: 30 µM
# [10] = target: Chromo domain-containing protein 1 (Saccharomyces cerevisiae (strain ATCC 204508 / S288c) (Baker's yeast)) (UniProt P32657); assay: ScCHD-1 Enzyme Inhibition Assay; type: functional; parameters: scale not given: in the data most compounds retested in dose-response had high values; settings: 30 µM
# Sequence of Chromo domain-containing protein 1 (Saccharomyces cerevisiae (strain ATCC 204508 / S288c) (Baker's yeast)) (P32657 whole entry, the tested form may be a part): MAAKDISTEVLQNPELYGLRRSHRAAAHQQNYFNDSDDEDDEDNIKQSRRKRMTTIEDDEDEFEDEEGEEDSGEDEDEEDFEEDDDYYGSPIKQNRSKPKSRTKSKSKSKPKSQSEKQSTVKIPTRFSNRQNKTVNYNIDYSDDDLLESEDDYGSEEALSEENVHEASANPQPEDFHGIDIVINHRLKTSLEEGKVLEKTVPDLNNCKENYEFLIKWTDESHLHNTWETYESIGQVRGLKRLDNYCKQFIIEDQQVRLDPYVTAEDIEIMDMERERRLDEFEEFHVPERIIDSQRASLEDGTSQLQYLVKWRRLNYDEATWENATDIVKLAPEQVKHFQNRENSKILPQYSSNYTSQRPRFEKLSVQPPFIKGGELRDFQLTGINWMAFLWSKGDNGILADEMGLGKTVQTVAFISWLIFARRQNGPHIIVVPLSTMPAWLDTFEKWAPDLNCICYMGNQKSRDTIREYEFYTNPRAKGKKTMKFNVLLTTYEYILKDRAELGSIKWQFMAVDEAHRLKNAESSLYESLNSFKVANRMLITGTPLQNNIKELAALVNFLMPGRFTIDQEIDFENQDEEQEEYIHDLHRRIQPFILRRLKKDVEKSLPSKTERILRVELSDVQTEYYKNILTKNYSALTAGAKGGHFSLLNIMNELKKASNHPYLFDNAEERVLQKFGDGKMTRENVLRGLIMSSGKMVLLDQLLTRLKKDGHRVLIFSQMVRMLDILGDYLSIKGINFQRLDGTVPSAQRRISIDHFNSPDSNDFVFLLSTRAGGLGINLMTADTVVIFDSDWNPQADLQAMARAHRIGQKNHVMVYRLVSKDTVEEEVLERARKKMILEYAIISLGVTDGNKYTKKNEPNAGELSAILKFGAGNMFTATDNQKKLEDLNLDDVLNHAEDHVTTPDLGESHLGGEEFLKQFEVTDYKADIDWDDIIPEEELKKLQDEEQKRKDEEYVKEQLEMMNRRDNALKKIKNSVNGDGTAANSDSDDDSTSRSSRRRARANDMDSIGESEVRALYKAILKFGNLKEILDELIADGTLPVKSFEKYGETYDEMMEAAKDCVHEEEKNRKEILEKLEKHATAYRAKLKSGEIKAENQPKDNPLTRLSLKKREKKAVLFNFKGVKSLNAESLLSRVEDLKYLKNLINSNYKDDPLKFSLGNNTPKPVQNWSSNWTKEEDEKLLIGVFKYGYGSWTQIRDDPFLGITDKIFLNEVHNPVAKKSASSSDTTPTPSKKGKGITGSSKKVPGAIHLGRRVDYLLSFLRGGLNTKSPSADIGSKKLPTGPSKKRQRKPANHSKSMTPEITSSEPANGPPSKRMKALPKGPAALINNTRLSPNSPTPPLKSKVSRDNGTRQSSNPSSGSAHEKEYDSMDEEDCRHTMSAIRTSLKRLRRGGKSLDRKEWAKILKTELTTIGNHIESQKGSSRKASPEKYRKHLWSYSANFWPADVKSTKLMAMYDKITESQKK
SMILES,"PXC50 ([1]; BOTTOM 0.694327114, HILLSLOPE 1.749821258, MAX_EFFECT 87.74703557, TOP 100.0)","PXC50 ([1]; BOTTOM 1.783825543, HILLSLOPE 1.533717892, MAX_EFFECT 94.44444444, TOP 106.8963367)","PXC50 ([1]; BOTTOM 1.928318756, HILLSLOPE 2.074005498, MAX_EFFECT 78.73015873, TOP 100.0)","PXC50 ([1]; BOTTOM 4.876612539, HILLSLOPE 1.662902224, MAX_EFFECT 88.59060403, TOP 97.50762335)","PXC50 ([1]; BOTTOM 5.143035966, HILLSLOPE 1.849282201, MAX_EFFECT 96.18717504, TOP 100.0)",PXC50 ([1]; MAX_EFFECT 12.14788732),PXC50 ([1]; MAX_EFFECT 12.35154394),Percent Effect [2] [%],Percent Effect [3] [%],Percent Effect [4] [%],Percent Effect [5] [%],Percent Effect (Trypanosoma cruzi) [%],Percent Effect [6] [%],Percent Effect [7] [%],Percent Effect (Homo sapiens) [%],Percent Effect [8] [%],Percent Effect [9] [%],Percent Effect [10] [%]
Cc1cc(C)n(-c2nc(NCCCO)c3c4c(sc3n2)CCCC4)n1,4.43,4.59,4.27,4.61,4.48,–,–,–,–,–,–,–,–,–,–,–,–,–
FC1(F)CCN(Cc2cccnc2)CC12CCN(c1ccccn1)C2 (stereo not drawn),–,–,–,–,–,< 4,< 4,-2.18,16.2,5.61,-2.07,-4.99,17.5,21.4,33.7,1.08,12.8,-3.06
